Compound activity: PubChem BioAssay, several laboratories
A selection: hits, their analogues and other compounds. The true share with any hit is near 3.3%.
Jurkat NFkB inh = inhibitors of the PMA/ionomycin-induced NF-kB reporter in Jurkat cells | PMA/ionomycin-induced NF-kB luciferase reporter, luminescence | inhibition, % at 4 µM | 330,000 compounds, 0.53% hits; in the data active means inhibition above about 50%
697 NFkB inh = inhibitors of the PMA/ionomycin-induced NF-kB reporter in 697 B cells; 697 B-cell NF-kB luciferase reporter, 16 h; 330,000 compounds, 0.33% hits; inhibition, % at 4 µM; in the data active means inhibition above about 35%
esBAF inh = inhibitors of esBAF chromatin remodeling in mouse ES cells; Bmi1-luciferase knock-in reporter, 24 h; 100% = twice the neutral-well signal; AID 602393; reporter increase, % at 12.5 µM; 350,000 compounds, 2% hits; in the data active means activation above about 40%; inconclusive means no clear call, values can overlap the other calls;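 further: a rise in the Bmi1 reporter signal indicates esBAF inhibition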
SMARCA2 act = increases SMARCA2 function in MMTV reporter cells. MG213 cells, MMTV-luciferase reporter, dexamethasone, overnight. activation, % at 9.1 µM. 370,000 compounds, 1% hits; in the data active means activation above about 7.8%
Gli-Sufu antag = blocks Gli-Sufu signaling in a luciferase reporter | Sufu-KO-LIGHT fibroblasts, Gli luciferase reporter luminescence | inhibition, % at 5 µM | 340,000 compounds, 0.74% hits | AID 588413;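 active means inhibition above about 55%, limit read from the data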
A number is an active result; – = inactive; ? = inconclusive; · = no result shown.

SMILES	Jurkat NFkB inh	697 NFkB inh	esBAF inh	SMARCA2 act	Gli-Sufu antag
CCOC(=O)N1CCN(C(=O)c2cc(COc3cccc(C(C)=O)c3)on2)CC1	–	–	42	–	–
CCn1c(=N)n(CC(=O)c2ccc(Br)s2)c2ccccc21	–	–	59	–	–
O=C(Nc1ccccc1)N1C[C@H]2[C@@H](c3ccccc31)[C@@H](CO)N2Cc1ccccc1Cl	·	·	–	·	·
CC(C)(C)OC(=O)N1CCC(C(=O)Nc2ccc3c(c2)CCC3)CC1	–	–	74.5	–	–
CCCN1[C@@H]2c3ccc(C4=CCCCC4)c(=O)n3C[C@H]1[C@H](CO)[C@H]2C(=O)Nc1ccccc1	·	·	–	·	·
CC1(C)CC(=O)c2sc(NC(=O)C3COc4ccccc4O3)nc2C1 (stereo not drawn)	–	–	44.8	–	–
O=S(=O)(N[C@H]1CC[C@@H](CCn2cc(-c3ccccn3)nn2)O[C@H]1CO)c1cccc(Cl)c1	·	·	–	·	·
CCc1ccc(NC(=O)c2noc3c2CCC3)cc1	–	–	73	–	–
CCC(=O)Nc1cccc(C(=O)OCC(=O)c2ccccc2Cl)c1	–	–	50.8	–	–
CC1CCCC(C)N1C(=O)CSc1nnc(-c2cccs2)o1 (stereo not drawn)	–	–	46	–	–
C[C@@H]1CN([C@H](C)CO)C(=O)c2c(c3ccccc3n2C)-c2ccccc2CO[C@@H]1CN(C)S(=O)(=O)c1cccc(C#N)c1	·	·	–	·	·
Cc1ccc(C)c(NC(=S)c2nc3ccccc3s2)c1	–	–	·	–	–
COCC(=O)N(C)C[C@@H]1Oc2ncc(C3=CCCC3)cc2C(=O)N([C@H](C)CO)C[C@@H]1C	·	·	–	·	·
CC(=O)N(Cc1ccc(F)cc1)C1=C(NCCc2ccccc2)C(=O)c2ccccc2C1=O	–	–	–	–	75
O=C(CC(=O)c1cc(Cl)ccc1O)c1ccccc1	–	–	49	–	–
NNC(=O)C(Cc1ccc(O)cc1)N1Cc2ccccc2C1=O (stereo not drawn)	–	–	–	–	–
Cc1ccc(O)c(-c2cc(-c3ccccc3C)[nH]n2)c1	–	–	·	–	–
COc1cccc(NC(=O)N2C[C@@H](O)COC[C@@H]3O[C@H](CC(=O)NC4CCCC4)CC[C@H]32)c1	·	·	–	·	·
C[C@@H]1CN([C@@H](C)CO)C(=O)Cc2cc(NC(=O)C3CCCCC3)ccc2O[C@H]1CN(C)C(=O)Nc1cccc2ccccc12	·	·	–	·	·
CCCC(=O)Nc1ccc2c(c1)C(=O)N(C)C[C@H](OC)[C@H](C)CN(Cc1cncnc1)[C@@H](C)CO2	·	·	–	·	·
O=C(C=Cc1ccccc1)c1ccc([N+](=O)[O-])cc1	·	·	–	–	–
Cc1csc(N/N=C/c2ccc([N+](=O)[O-])cc2)n1	–	–	53	–	–
O=C(NC1CCC(O)CC1)c1ccc(-c2ccc(Cl)cc2)o1 (stereo not drawn)	–	–	63.7	–	–
C=CCn1c(C)cc(C(=O)Cn2nc(C(=O)O)c3ccccc3c2=O)c1C	–	–	–	7.9	–
Cc1cccc(-c2nnc3n2N=C(c2ccccc2)CS3)c1	–	–	–	–	–
SMILES	Jurkat NFkB inh	697 NFkB inh	esBAF inh	SMARCA2 act	Gli-Sufu antag
O=C(C[C@@H]1C=C[C@@H](NS(=O)(=O)c2ccc(F)cc2)[C@@H](CO)O1)NCc1ccc(Cl)c(Cl)c1	·	·	–	·	·
S=c1nc(COc2ccccc2)[nH]c2ccccc12	–	–	68	–	–
CC(=O)c1ccc(NC(=O)CCc2c(C)nc3ncnn3c2C)cc1	·	·	48	–	–
Cc1cccc(/C=N/NC(=O)c2ccc(Br)cc2)c1	–	–	59	–	–
O=C(C[C@H]1CC[C@H]2[C@@H](COC[C@@H](O)CN2C(=O)c2ccccc2)O1)NCc1cccc(F)c1	·	·	–	·	·
CCOc1ccc(NC(=O)CCc2c(C)nn(-c3ccc(N4CCCCC4)nn3)c2C)cc1	–	–	52.4	–	–
CCC(=O)Nc1c(C)nn(-c2ccc(C)c(C)c2)c1C	–	–	·	–	–
Cc1ccccc1-c1nnc(SCC#N)o1	–	–	·	–	–
Nc1nn(-c2ccccc2)c(N)c1N=Nc1cccc(F)c1	–	–	·	–	–
COc1ccccc1C(=O)Nc1ccc2c(c1)C(=O)N(C)[C@H]1CC[C@@H](CC(=O)NCc3ccc(Cl)c(Cl)c3)O[C@H]1CO2	·	·	–	·	·
Cc1ccc(C(=O)Nc2ccc3cn[nH]c3c2)cc1S(=O)(=O)N1CCCCC1	–	–	75.3	–	–
Cc1cccc2c3nc4ccccc4nc3n(C)c12	–	–	41	–	–
CO[C@H]1CN(C)C(=O)c2ccc(NC(C)=O)cc2OC[C@@H](C)N(CCC(F)(F)F)C[C@@H]1C	·	·	–	·	·
Cc1ccccc1CN(C)C[C@H]1OCc2cn(nn2)CCCC(=O)N([C@@H](C)CO)C[C@@H]1C	·	·	–	·	·
Oc1ccc(/C=N/Nc2cccc3cccnc23)c(O)c1	–	–	78.8	–	–
CCn1cc(C(=O)Nc2ccccc2C(=O)OC)cn1	–	–	–	–	–
C[C@@H]1CN([C@@H](C)CO)C(=O)c2cc(N(C)C)ccc2O[C@@H](C)CCCCO[C@@H]1CN(C)S(=O)(=O)c1ccccc1	·	·	–	·	·
Nc1ccccc1N=Cc1ccc(-c2cccc(Cl)c2)o1	–	–	98	–	–
CN1c2ccc(-c3ccccc3)cc2[C@@H]2[C@@H](CCN2C(=O)c2ccccc2)[C@@H]1CO	·	·	–	·	·
NC(=O)c1ccsc1NC(=O)c1cccs1	–	–	47	–	–
CCCn1cnc2c(SCCc3ccccc3)nc(N)nc21	·	·	61	–	–
COc1ccc2c(C)cc(SCC(=O)NC3CCCC3)nc2c1	–	–	–	–	–
CO[C@@H]1CN(C)C(=O)c2ccc(NC(C)=O)cc2OC[C@@H](C)N(C(=O)c2ccncc2)C[C@H]1C	·	·	–	·	·
Cc1cc(C(=O)Nc2ccc3c(c2)OCO3)no1	–	–	?	–	–
COCC(=O)Nc1ccc2c(c1)[C@@H]1C[C@H](CC(=O)NCC3CC3)O[C@@H](CO)[C@@H]1O2	·	·	–	·	·
SMILES	Jurkat NFkB inh	697 NFkB inh	esBAF inh	SMARCA2 act	Gli-Sufu antag
CO[C@@H]1CN(C)C(=O)c2ccc(NC(=O)Nc3ccccc3)cc2OC[C@H](C)N(CC2CC2)C[C@@H]1C	·	·	–	·	·
C[C@@H]1CCCCO[C@H](CN(C)C(=O)C2CCCCC2)[C@H](C)CN([C@H](C)CO)C(=O)c2cc(NS(=O)(=O)c3cccs3)ccc2O1	·	·	–	·	·
COc1ccccc1CNC(=O)C[C@H]1CC[C@H]2[C@@H](COC[C@@H](O)CN2C(=O)Nc2ccc(C(F)(F)F)cc2)O1	·	·	–	·	·
CCOC(=O)C(C)Oc1cccc2c(=O)n(CC(=O)NCCc3ccccc3)ccc12 (stereo not drawn)	–	–	·	–	–
O=C(NCCc1cccs1)C1CC(c2ccc([N+](=O)[O-])cc2)=NO1 (stereo not drawn)	–	–	58.8	–	–
COc1ccc(C(=O)Nc2sc(C)c(C)c2CN2CC(C)OC(C)C2)cc1 (stereo not drawn)	–	–	72	–	–
COc1ccc(C(=O)NCc2ccc(-c3nc4ccccc4s3)cc2)cc1	–	–	69	–	–
Cc1c(C(=O)OC2CCCC2C)[nH]c2c1C(=O)CCC2 (stereo not drawn)	–	–	–	–	–
CC(C)(C)c1nnc(NC(=O)COc2ccc3c(c2)OCO3)s1	–	–	68.8	–	–
